This is a sample that favours compounds with a hit; in the whole collection about 18% have one here.
DT40 TDP1 CPT = growth inhibition of DT40 Tdp1-/-;hTDP1 cells with camptothecin (screen for TDP1 inhibitors); Potency, µM (series often up to 46.2 µM), for the others: at the highest dose activity change, negative = growth inhibition, most hits filed as inhibitors; 420,000 compounds, 12% hits; chicken DT40 Tdp1-/-;hTDP1 cells + 20 nM CPT, ATP luminescence, 48 h; further: nearly all actives have a fitted effect of over 55% in size
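Chicken DT40 Tdp1-/- cells stably complemented with human TDP1 were seeded at 400 cells/well in medium containing 20 nM camptothecin, exposed to pin-transferred compounds, and grown at 37 °C for at least 48 hr. Viability was read as ATP luminescence.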
GCN5L2 inh = inhibitors of human GCN5L2 histone acetyltransferase; Q92830; GCN5L2 HAT assay, ThioGlo1 CoA-SH fluorescence; Potency, µM (highest dose often 58.9 µM), inactives show top-dose activity change, negative = inhibition, actives largely listed as inhibitors; 390,000 compounds, 0.21% hits
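GCN5L2 (20 nM) in 50mM HEPES pH 7.5, 0.1mM EDTA, 0.01% Tween-20 preincubated 15 min with compounds at room temperature. Reaction started with H3(1-25) 75uM, acetyl-CoA 70uM, ThioGlo1 50uM; CoA-thiol fluorescence (Ex340/Em540) read at 0 and 20 min.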
VDR inhibitor = inhibitors of human vitamin D receptor | P11473 | VDR-SRC2-3 peptide fluorescence polarization, 2 h | Potency, µM, for the others: max response, negative = inhibition, most hits filed as inhibitors | 400,000 compounds, 0.93% hits | AID 504847
Target sequence (P11473 whole entry, looked up): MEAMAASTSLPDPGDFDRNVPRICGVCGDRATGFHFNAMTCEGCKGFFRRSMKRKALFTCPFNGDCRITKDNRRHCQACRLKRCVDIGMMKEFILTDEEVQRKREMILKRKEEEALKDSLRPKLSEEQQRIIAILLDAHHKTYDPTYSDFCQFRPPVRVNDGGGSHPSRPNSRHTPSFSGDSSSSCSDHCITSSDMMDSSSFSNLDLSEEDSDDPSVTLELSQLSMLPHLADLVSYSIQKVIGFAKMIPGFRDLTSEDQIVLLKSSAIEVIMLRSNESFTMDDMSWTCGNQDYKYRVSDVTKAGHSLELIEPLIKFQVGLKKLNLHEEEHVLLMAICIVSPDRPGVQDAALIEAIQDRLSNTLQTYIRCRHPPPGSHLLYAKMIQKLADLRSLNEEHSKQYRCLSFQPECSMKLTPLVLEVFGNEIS
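Inhibition of the VDR/SRC2-3 peptide interaction is quantified by fluorescence polarization. Compounds (23 nl, pintool) incubate with the reagents for 2 hours at ambient room temperature.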
PLK1 PBD block = inhibitors of human PLK1 polo-box domain binding; Potency, µM, inactives show max response, negative = inhibition, hits mostly inhibitors; 360,000 compounds, 2.8% hits; Plk1 PBD binding of FITC phosphopeptide, fluorescence polarization; further: series mostly up to about 57 µM; nearly all actives have a fitted effect of over 65% in size
TDP1 cell noCPT = qHTS for Inhibitors of human tyrosyl-DNA phosphodiesterase 1 (TDP1): qHTS in cells in absence of CPT | DT40 Tdp1-/- hTDP1 cells, no CPT, ATP luminescence, 48 h | Potency, µM (top dose mostly 46.2 µM), without a hit: top-dose activity change, negative = growth inhibition, most hits filed as inhibitors | 420,000 compounds, 15% hits; further: nearly all actives have a fitted effect of over 55% in size
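Growth kinetics read by CellTiter-Glo luminescence after ≥48 hr at 37 °C. Cells: DT40 Tdp1-/- stably carrying human TDP1, 400 per well, compound exposure in the absence of CPT (DMSO vehicle).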
TDP1 inh = TDP1 (human) enzyme inhibition. Q9NUW8. recombinant TDP1, AlphaScreen DNA substrate cleavage. Potency, µM (titrated, usually from 130 µM), without a hit: at the top dose activity change, negative = inhibition, actives largely listed as inhibitors. 350,000 compounds, 0.28% hits; further: nearly all actives have a fitted effect of over 40% in size
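Signal: AlphaScreen proximity between streptavidin donor and anti-FITC acceptor beads on intact substrate. Reaction: Tdp1 1 nM, substrate 15 nM final, 5 min RT after 15 min compound preincubation.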
* marks the source's active call; other numbers are inactive results; ? = inconclusive; / = not tested or not shown; [ ] = another dose, or the depositor's remark. The call rests on the fitted dose curve; in most records, active means well fitted curve in the direction sought with a large enough effect; inconclusive means small, poorly fitted or top-dose-only effect, or another doubt; inactive means no such curve, though single readings can be large; an effect the other way counts as inactive or inconclusive. On the % scale 0 is the no-effect control and ±100 the full control effect; potency means the concentration at half of the fitted maximal effect.

SMILES | DT40 TDP1 CPT | GCN5L2 inh | VDR inhibitor | PLK1 PBD block | TDP1 cell noCPT | TDP1 inh
Cn1cc(C(=O)NCc2ccc(Cl)cc2)c(=O)c2cc(S(=O)(=O)N3CCCCCC3)ccc21 | ? | -13% | -1% | / | 16µM* | 2%
COc1ccc(Br)c(C=O)c1OS(=O)(=O)c1ccc(C)cc1 | ? | / | / | -14% | ? | /
COc1ccc(-c2cc(C(=O)NCC3CCCO3)c3ccccc3n2)c(OC)c1 (configuration not stated) | ? | -6% | -8% | -13% | ? | 4%
O=C(Cn1ccc2cc(S(=O)(=O)N3CCCCC3)ccc21)NCCc1ccccc1Cl | ? | -5% | 11% | / | ? | 3%
CC(C)Cc1nnc(NC(=O)c2ccc(-n3cncn3)c([N+](=O)[O-])c2)s1 | -20% | / | / | -6% | 1% | /
CCOc1ccc(Br)cc1CNCCSc1nnnn1-c1ccccc1 | 18µM* | -7% | 25% | / | ? | 2%
O=C(NCC(c1cccnc1)N1CCN(Cc2ccccc2)CC1)C(=O)Nc1ccc(Cl)cc1 (configuration not stated) | 13µM* | -10% | 4% | / | 7.3µM* | 5%
CCCNC(=O)c1cc(C2CCCCN2C(=O)OCC(C)C)on1 (configuration not stated) | -25% | / | / | -12% | -26% | /
CCCc1n(CC)c2ccccc2[n+]1CC(O)COC1CCCCC1 (configuration not stated) | 5.2µM* | -12% | -11% | -4% | 4.1µM* | 5%
Cn1nnnc1SCCCNCc1ccc(-c2ccc(Br)cc2)o1 | 21µM* | -12% | -8% | / | ? | -3%
CC(Cc1cccs1)NC(=O)Nc1ccc(Cl)c(Cl)c1 (configuration not stated) | 23µM* | -6% | -13% | -9% | 23µM* | 0%
CCc1ccc(CNC(=O)c2ccc(CSc3nc4ccncc4n3Cc3ccc(OC)cc3)cc2)cc1 | 23µM* | -14% | 7% | / | ? | 1%
C=CCN1C2=NCCCN2c2ccccc21 | -7% | 0% | 3% | 1% | 6% | 1%
Cn1cccc1C(=O)NC(=O)COC(=O)c1ccc(S(C)(=O)=O)c([N+](=O)[O-])c1 | 4µM* | -4% | ? | ? | 4.5µM* | 3%
Oc1ccc(Cl)cc1CNCc1cccc2ccccc12 | ? | -3% | -29% | -1% | ? | -4%
CCN(CC)S(=O)(=O)c1ccc(C(=O)Nc2cccc(C)c2)cc1 | ? | -8% | 1% | 0% | -20% | -4%
ClC(Cl)c1nnc(-c2ccccc2)c(-c2c[nH]c3ccccc23)n1 | 3.7µM* | -4% | -5% | -10% | ? | 3%
CCOC(=O)c1cc(-c2ccc(C)cc2)n(CC(=O)Nc2cccc(C(C)=O)c2)c1C | -21% | -2% | -10% | / | ? | 1%
Cc1ccccc1NC(=O)Nc1nc(CN)cs1 | 16µM* | / | / | -12% | 23µM* | /
CCCCC[C@H](C)N1C[C@H](COCc2ccccc2)Oc2cc(N3CC[C@@H](N(C)C)C3)ccc2S1(=O)=O | ? | / | / | 1% | ? | /
COc1cccc(NC(=O)Cn2cc(C=O)c3ccccc32)c1 | 16µM* | -14% | 1% | 1% | 26µM* | /
CC1C(=O)N(Cc2cn(CC3CCCCC3)nn2)CCS(=O)(=O)N1Cc1ccc(-c2ccncc2)cc1 (configuration not stated) | -30% | / | / | -8% | -1% | /
COc1ccc(CCNC(=O)c2ccc([N+](=O)[O-])cc2Cl)cc1OC | 21% | / | -2% | 0% | -1% | /
O=C(Cn1nc(Cl)nc1Cl)c1ccc([N+](=O)[O-])cc1 | ? | -1% | 1% | 4% | 0% | /
O=C(Nc1ccc2oc(-c3ccccc3)nc2c1)c1ccc2c(c1)OCCO2 | 23µM* | -4% | -15% | 0% | 16µM* | 6%
Clc1ccc(CON/C=N/c2ncnc3sccc23)cc1 | 12µM* | -3% | 5% | -1% | 12µM* | 2%
